From PubChem BioAssay (NCI) come the findings set out here.

Assay [1] in a line: NCI Yeast Anticancer Drug Screen. Data for the rad50 strain (AID 155).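 Note: 0% = growth of vehicle-only cultures of the same strain.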 To be noted: S. cerevisiae rad50 strain growth inhibition, hits give high values; at 50.0 µM unless noted. A digest of the protocol: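 Relative growth inhibition (compound vs vehicle) was measured in yeast with a defined repair-gene alteration.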
The nature of assay [2]: NCI Yeast Anticancer Drug Screen. Data for the mec2-1 strain (AID 157). To be noted: S. cerevisiae mec2-1 strain, hits give high values; at 50.0 µM unless noted. A digest of the protocol: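 Test agents were screened against the mec2-1 yeast strain, with defined DNA repair or cell cycle alteration. Growth was scored as inhibition against vehicle-only controls.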
Assay [3] is described as follows: NCI Yeast Anticancer Drug Screen. Data for the sgs1 mgt1 strain (AID 161).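 Note: 0% = growth of cultures given vehicle only.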 To be noted: S. cerevisiae sgs1 mgt1 strain, hits give high values; at 50.0 µM unless noted. A digest of the protocol:
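Mutant yeast exposed to compound; growth scored against vehicle-only wells.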

Assay [4] is described as follows: NCI Yeast Anticancer Drug Screen. Data for the cln2 rad14 strain (AID 165).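 Note: 0% = growth equal to vehicle treated cultures.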 The following applies: S. cerevisiae cln2 rad14 strain, hits give high values; at 50.0 µM unless noted. A digest of the protocol: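 Growth of compound-exposed yeast (cln2 rad14 genotype) measured and expressed as inhibition relative to vehicle.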
Assay [5] can be described thus: NCI Yeast Anticancer Drug Screen. Data for the bub3 strain (AID 167). The following applies: S. cerevisiae bub3 mutant strain, hits give high values; at 50.0 µM unless noted. A digest of the protocol:
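Screening used yeast with an engineered genetic alteration affecting cell cycle control. Compound-exposed cultures were compared with vehicle cultures, and reduced growth was taken as inhibition.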

The nature of assay [6]: NCI Yeast Anticancer Drug Screen. Data for the mlh1 rad18 strain (AID 175). To be noted: S. cerevisiae mlh1 rad18 strain growth inhibition, hits give high values; at 50.0 µM unless noted. A digest of the protocol:
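In this whole-cell yeast screen, a strain with altered DNA damage repair is challenged with compound, and its growth is measured against matched vehicle-treated controls.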

Where “and” joins values, the source holds several entries; their conditions need not be identical. Equal entries are not always repeated. This is part of a sample that, as a whole, favours compounds with a hit. Of some 79,000 tested, about 15% had one in any assay. Unmarked numbers belong to inactive results. Calls of active or inactive are those of the source. Cut-off read from the data, not from the text of the source: active = growth inhibition above about 70%; inactive = the rest. Where a SMILES comes first, the peptide text is derived from it. The star is where a group is joined. Cbz = O=C(OCc1ccccc1)*; Boc = CC(C)(C)OC(=O)*; tBu = CC(C)(C)*

Turning to `CCCC(=O)Nc1ccc(C2=NNC(=O)C3CC23)cc1` (stereo not given), the growth inhibition in assay [1] was 31.2%; in assay [2], 26.6%; in assay [3], 33.5%; in assay [4], -20%; in assay [5], 27.9%; in assay [6] it was 36.5%.
Turning to `O=C1C(c2ccccc2)=C(c2ccccc2)C1(Cl)Cl`, the growth inhibition in assay [1] was -5.95%; in assay [2] it was -6.1%; in assay [3], 44.3%; in assay [4] it was 37.6%; in assay [5] it was 17.9%; in assay [6], 88.4% (active).
In the case of `CCOC(=O)C(=O)Nc1cc(C)no1`, the growth inhibition in assay [1] is 4.95%; in assay [2], 9.85%; in assay [3] it was -6.6%; in assay [4] it was -25.6%; in assay [5], -25.1%; in assay [6] it was -2%.
Take `Cc1ccc(NC(=O)Oc2ccc(C#N)cc2)c(C)c1`: the growth inhibition in assay [1] was 7.45%; in assay [2], -22.8%; in assay [3] it was -0.9%; in assay [4], 2.05%; in assay [5], -3.35%; in assay [6] it was 8.9%.
`CCOC(=O)c1oc2cc(O)ccc2c(=O)c1-c1ccc(OC)c(OC)c1`: the growth inhibition in assay [1] was 5.95%; in assay [2], -1.7%; in assay [3], 16.3%; in assay [4] it was 3.45%; in assay [5], 4.65%; in assay [6], 11.8%.
Consider `CCCNC(=O)NS(=O)(=O)c1ccc(Cl)cc1`, for which the growth inhibition in assay [1] is -4.15% and -5.15%; in assay [2] it was 0.2% and -0.4%; in assay [3] it was 4.2% and 1.6%; in assay [4], 15.6% and -26.4%; in assay [5] it was 11.7% and 23.1%; in assay [6], 38.3% and -7.15%.
Turning to `O=C1NCCCc2nonc21`, the growth inhibition in assay [1] was 18.9%; in assay [2], 16.4%; in assay [3] it was 7.9%; in assay [4], 4%; in assay [5] it was 4%; in assay [6] it was 5.2%.
For `COC(=O)C(Cc1ccccc1)C(=O)C(CC(=O)OC(C)(C)C)NC(=O)OC(C)(C)C` (stereo not given), the growth inhibition in assay [1] is 14.7%; in assay [2], 1.15%; in assay [3], 17%; in assay [4] it was 10.8%; in assay [5] it was 22.1%; in assay [6], -27.5%.
`O=C(Nc1ccc(F)cc1)c1ccc([N+](=O)[O-])cc1`: the growth inhibition in assay [1] was 0.5%; in assay [2] it was -1%; in assay [3] it was 36.1%; in assay [4], -9.6%; in assay [5], 19%; in assay [6], 8.15%.
Consider `CCOC(=O)C(N)CSC(=O)NC` (stereo not given), for which the growth inhibition in assay [1] was 24.9%; in assay [2], -3.4%; in assay [3], 16%; in assay [4], 3.2%; in assay [5] it was 20.9%; in assay [6], -49.5%.
As for `CC(OC(C)(C)C)C(NC(=O)C(CCCCNC(=O)OC(C)(C)C)NC(=O)C(Cc1c[nH]c2ccccc12)NC(=O)C(Cc1ccccc1)NC(=O)OCc1ccccc1)C(=O)NC(Cc1ccccc1)C(=O)O` (stereo not given) (Cbz-FWK(Boc)T(tBu)F-OH; configuration not given here), the growth inhibition was -10.3% in assay [1]; -16.6% in assay [2]; -24.2% in assay [3]; 24.4% in assay [4]; 1.3% in assay [5]; -19.4% in assay [6].
For `COc1ccc2c3c([nH]c2c1N)C(C)NCC3` (stereo not given), the growth inhibition in assay [1] is -11.4%; in assay [2] it was -18.9%; in assay [3], 4.2%; in assay [4], 13.3%; in assay [5] it was -18.3%; in assay [6], 0.4%.
With `CN(C)c1ccc(/C=C(\NC(=O)c2ccccc2)c2nc3ccccc3c(=O)o2)cc1`, the growth inhibition in assay [1] was 8.45%; in assay [2] it was 10.3%; in assay [3] it was 3.95%; in assay [4] it was 11.5%; in assay [5], -15.8%; in assay [6], -9.3%.
Take `CCO[C@@H]1OC(=O)[C@H]2C(c3ccccc3)=NO[C@@H]12`: the growth inhibition was -13.2% in assay [1]; -22.4% in assay [2]; -9.7% in assay [3]; 7.55% in assay [4]; 13.7% in assay [5]; -4.15% in assay [6].
With `O=c1c2cc3c(=O)n4c(cc(-c5ccccc5)c5cc(Cl)ccc54)nc3cc2nc2cc(-c3ccccc3)c3cc(Cl)ccc3n12`, the growth inhibition is 14.2% in assay [1]; 5.55% in assay [2]; 18.9% in assay [3]; 14.2% in assay [4]; -1.05% in assay [5]; -9.7% in assay [6].
As to `O=C1C(O)=C(O)C(Br)=C/C1=C(/c1ccccc1S(=O)(=O)O)c1cc(Br)c(O)c(O)c1O`, the growth inhibition is 9.65% in assay [1]; 6.9% in assay [2]; 15.5% in assay [3]; 1.8% in assay [4]; -0.2% in assay [5]; 18.4% in assay [6].
As to `CCCC(=O)N(C(C)C)C(C)C`, the growth inhibition in assay [1] was 11.2%; in assay [2] it was 22%; in assay [3] it was 12.5%; in assay [4] it was 6.6%; in assay [5] it was 8.5%; in assay [6], 8.8%.
Consider `CCOc1ccc(NC(=O)C(=O)CC(=O)c2c(C)n([O-])c3ccccc3[n+]2=O)cc1`, for which the growth inhibition was -5.95% in assay [1]; 3.8% in assay [2]; -34.5% in assay [3]; 7.2% in assay [4]; 0.1% in assay [5]; -10.8% in assay [6].
Regarding `CN(O)C(=O)CCC(NC(=O)CCC(N)C(=O)O)C(=O)NCC(=O)O` (stereo not given), the growth inhibition in assay [1] is -25.4%; in assay [2], -9.3%; in assay [3], -11.9%; in assay [4] it was 0.1%; in assay [5], 1.6%; in assay [6] it was -51.8%.
With `O=[N+]([O-])c1ccc(CC(Cl)c2ccccc2)cc1` (stereo not given), the growth inhibition in assay [1] is 40.8%; in assay [2], 2.35%; in assay [3], 39.5%; in assay [4] it was -19.1%; in assay [5], 29.8%; in assay [6] it was 63%.
